# This is a sample that favours compounds with a hit; in the whole collection about 3.4% have one here.
# pPAFAH inh: pPAFAH enzyme inhibitors, primary screen, biochemical, fluorescence polarization, human. Platelet-activating factor acetylhydrolase (Homo sapiens), Q13093. AID 463082, 2010. inhibition, % at 3.39 µM. recombinant pPAFAH, FP-rhodamine probe fluorescence polarization. 1.5% of 330,000 active;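 active means inhibition above the mean inhibition across the screen plus 3 SD, cut at about 25% in these data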;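 further: inhibitors block binding of the rhodamine activity-based probe so polarization drops; 0% = enzyme with DMSO and 100% = wells lacking pPAFAH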
# PP1 counter: PP1-alpha phosphatase inhibitors, primary screen, counter-screen for PP5 inhibitor project, biochemical, fluorescence, OMFP substrate, single point; purified PP1alpha; inhibition, % at 6.7 µM; 0.9% of 320,000 active; AID 2235, 2010;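 active means inhibition above the mean inhibition of all tested compounds plus 3 SD, computed separately for each screening campaign, cut at about 15% in these data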
# PP5 inh: PP5 phosphatase inhibitors, primary screen, biochemical, fluorescence | Serine/threonine-protein phosphatase 5 (Homo sapiens), P53041 | purified PP5c, OMFP substrate fluorescence | inhibition, % at 6.7 µM | 0.18% of 320,000 active | AID 1987, 2009;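 active means inhibition above the campaign's mean inhibition across all tested compounds plus 3 SD, cut at about 9.5% in these data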;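 further: 0% = DMSO only and 100% = 100 µM cantharidin control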
# Target sequence (P53041 whole entry, looked up): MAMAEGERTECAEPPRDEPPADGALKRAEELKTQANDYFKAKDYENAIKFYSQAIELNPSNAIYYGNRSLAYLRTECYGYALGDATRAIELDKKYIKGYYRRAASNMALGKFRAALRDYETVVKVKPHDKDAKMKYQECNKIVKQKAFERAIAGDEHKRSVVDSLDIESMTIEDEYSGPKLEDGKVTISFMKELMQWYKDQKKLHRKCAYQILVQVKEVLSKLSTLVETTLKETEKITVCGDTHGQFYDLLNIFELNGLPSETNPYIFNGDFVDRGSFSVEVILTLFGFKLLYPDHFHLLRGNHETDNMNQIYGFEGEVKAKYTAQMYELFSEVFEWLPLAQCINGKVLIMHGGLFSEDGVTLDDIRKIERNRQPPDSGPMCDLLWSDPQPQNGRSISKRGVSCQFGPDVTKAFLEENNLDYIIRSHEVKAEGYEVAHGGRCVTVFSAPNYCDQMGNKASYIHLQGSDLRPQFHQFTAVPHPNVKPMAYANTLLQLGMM
# PAFAH1B3 inh: PAFAH1B3 enzyme inhibitors, primary screen, biochemical, fluorescence polarization, human; 0.28% of 340,000 active; Platelet-activating factor acetylhydrolase IB subunit alpha1 (Homo sapiens), Q15102; recombinant PAFAH1B3, FP-rhodamine probe; inhibition, % at 3.39 µM; AID 492972, 2010;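 active means inhibition above the screen-wide average of all tested compounds plus 3 SD, cut at about 25% in these data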;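 further: 0% = enzyme with DMSO only and 100% = wells lacking PAFAH1B3 protein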
# PAFAH2 inh: PAFAH2 enzyme inhibitors, primary screen, biochemical, fluorescence polarization, human; Platelet-activating factor acetylhydrolase 2, cytoplasmic (Homo sapiens), Q99487; recombinant PAFAH2, FP-rhodamine activity probe; inhibition, % at 3.39 µM; 0.99% of 340,000 active; AID 492956, 2010;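 active means inhibition above the mean over all tested compounds plus 3 SD, cut at about 30% in these data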;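 further: inhibitors block probe labeling of enzyme so polarization drops; 0% = enzyme with DMSO and 100% = wells lacking PAFAH2 protein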
# PAFAH1B2 inh: PAFAH1B2 enzyme inhibitors, primary screen, biochemical, fluorescence polarization, human | 1.2% of 340,000 active | recombinant PAFAH1B2, FP-rhodamine activity probe | inhibition, % at 3.39 µM | AID 492953, 2010;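 active means inhibition above the mean of all tested compounds plus 3 SD, cut at about 24% in these data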;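 further: 0% = enzyme with DMSO and 100% = wells lacking PAFAH1B2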
# Starred values were filed as active, the others as inactive; . = not tested or not shown.
SMILES,pPAFAH inh,PP1 counter,PP5 inh,PAFAH1B3 inh,PAFAH2 inh,PAFAH1B2 inh
Cc1noc(C)c1NC(=O)N(C)C[C@H]1Oc2ccc(NC(=O)Nc3ccc4c(c3)OCO4)cc2C(=O)N([C@H](C)CO)C[C@@H]1C,1.0,.,.,7.8,0.1,6.4
COc1ccc(C2C(C(=O)c3ccc(C)o3)=C(O)C(=O)N2Cc2cccnc2)cc1 (configuration not stated),-1.3,-0.8,1.3,-2.4,3.6,5.8
COc1ccccc1CNC(=O)COC(=O)c1cc(C)oc1C,2.1,4.8,0.4,6.9,6.7,1.2
Cc1oc2c(C)c3oc(=O)c(CCC(=O)NCCN4CCOCC4)c(C)c3cc2c1C,4.0,-0.3,1.0,7.5,-2.7,3.5
NC(=O)CC(NC(=O)c1ccccc1)c1ccc(NCCc2ccc(Cl)cc2)c([N+](=O)[O-])c1 (configuration not stated),6.5,8.4,1.1,-0.6,2.4,7.7
CCOC(=O)c1sc(NC(=O)Nc2ccc(Cl)cc2)cc1C,26.4*,9.4,5.0,20.2,1.6,8.4
Cc1cccc(CNC(=O)C2CCC(=O)N(CCc3cccc(F)c3)C2)n1 (configuration not stated),.,.,.,6.0,-0.1,-3.9
COc1ccc(NS(=O)(=O)c2cccc(C(=O)NN=Cc3ccc(OC)c(O)c3)c2)cc1,32.0*,.,.,15.4,2.3,13.2
O=C(O)c1ccc(-c2ccc(/C=c3/sc4nc5ccccc5n4c3=O)o2)cc1Cl,26.7*,-3.8,2.1,25.9*,23.4,14.6
O=C(O)CC/C(=N/NC(=O)CNC(=O)Cc1ccc(Cl)cc1)c1ccccc1,16.2,10.2,-1.9,7.5,-2.0,24.2*
O=C(c1cccc(S(=O)(=O)NCc2ccccc2)c1)N1CCN(Cc2ccccc2)CC1,27.2*,-0.1,-0.8,3.6,2.6,68.5*
CCOc1ccccc1N1CCN(Cc2cccc(OC)c2O)CC1,-0.2,0.5,1.0,6.8,-1.7,0.6
Cc1ccc(S(=O)(=O)N2[C@@H](c3ccc(Cl)cc3)C(C(=O)O)=CC[C@H]2c2ccc(C(C)C)cc2)cc1,3.0,2.3,-0.6,7.7,15.5,93.0*
Cc1ccc(-c2c3c([nH]c(=S)c2C#N)CCCC3)o1,24.7*,5.1,-2.4,7.7,17.5,5.9
O=C(O)c1ccc(NS(=O)(=O)c2ccc3c(c2)C2C=CCC2C(c2ccccc2F)N3)cc1 (configuration not stated),.,.,.,41.9*,41.0*,16.9
Cc1c(C(=O)O)cccc1-n1c(C)cc(/C=C(/C#N)C(=O)NCc2ccccc2)c1C,29.5*,-0.2,1.3,.,.,.
COc1cc(CC(=O)O)ccc1O,34.2*,-0.8,-0.4,-2.4,1.0,-2.2
CCC(C)Sc1ccc(-c2nc3ccc(C)cn3c2NCc2ccccc2)cc1OC (configuration not stated),26.9*,12.3,7.0,2.0,8.6,9.9
O=C(c1cc2sccc2n1Cc1ccccc1)N1CCN(c2nc3ccccc3s2)CC1,7.5,15.3*,1.7,-1.6,-0.8,6.0
CC(Cc1ccccc1)NC(=O)CN1C(=O)c2ccccc2S1(=O)=O (configuration not stated),-5.5,-1.7,0.5,11.5,3.6,6.0
CC(C)(C)C1CCc2nc(NC(=O)Cc3cn4ccsc4n3)sc2C1 (configuration not stated),2.5,15.6*,5.6,-3.6,-2.4,13.4
COC(=O)c1ccc(C(=O)N2CCCC(Nc3ccc(C(C)C)cc3)C2)cc1 (configuration not stated),12.1,-7.6,4.8,6.9,-0.4,15.1
CCOC(=O)c1cc(CC)sc1NC(=O)C1CC(=O)NN1Cc1ccccc1 (configuration not stated),31.8*,6.3,6.5,2.6,-11.4,1.0
O=C(O)c1cc2cc(Cl)cc(Cl)c2oc1=O,26.7*,-3.2,2.3,-5.4,11.1,-0.8
CC(C)=C1C(=O)NN(c2cccc(Cl)c2)C1=O,23.0,2.6,0.0,6.5,8.6,8.5
SMILES,pPAFAH inh,PP1 counter,PP5 inh,PAFAH1B3 inh,PAFAH2 inh,PAFAH1B2 inh
COc1ccccc1N1CCN(Cc2cc(Br)c(O)c3ncccc23)CC1,29.8*,8.7,7.4,9.5,9.6,4.5
COC(=O)c1ccccc1S(=O)(=O)C(C)(C)C,1.7,-0.5,-4.3,7.4,-1.3,-0.4
c1ccc(-c2cc(-c3ccc(N4CCOCC4)cc3)nc3ccccc23)cc1,30.1*,0.6,3.0,8.8,1.9,-1.0
Cc1ccc(N2CCN(/N=C/c3ccncc3)CC2)cc1,6.1,-0.4,-1.8,1.9,-1.6,2.7
O=C(O)C/C(=C\c1cc2c(cc1Br)OCO2)c1nc2ccccc2s1,2.8,0.5,-0.8,-2.3,8.5,73.2*
Cc1ccc(S(=O)(=O)N2[C@@H](c3ccc(C(C)(C)C)cc3)C(C(=O)O)=CC[C@H]2c2cccc(Cl)c2)cc1,17.8,.,.,-3.3,5.5,78.1*
Cc1c(Br)c(O)c(Br)c(O)c1/C=N/n1c(-c2ccccc2)n[nH]c1=S,14.1,0.2,-0.2,34.8*,22.4,14.0
CCN1C(=O)N(CC)C(O)(c2ccccc2)C1(O)c1ccccc1 (configuration not stated),0.3,-0.5,4.2,0.7,-2.4,6.8
COc1cccc(-c2c(C(=O)N/N=C(\C)c3ccc(Cl)s3)nnn2-c2nonc2N)c1,-0.4,3.8,1.9,7.6,-1.0,1.4
Cc1ccnc(NC(=O)CCC(=O)N(CC(=O)NCc2ccc(F)cc2)Cc2ccccc2)c1,3.3,-0.2,-1.1,5.8,3.5,1.8
CN(C)c1ccc(/C=C(\C#N)c2ccccc2)cc1,.,.,.,13.3,8.2,6.7
O=C(CSCC(=O)Nc1nccs1)Nc1ccccc1,6.4,0.2,1.9,2.0,1.8,5.9
COc1ccc(CNC(=O)CN2C(=O)NC(Cc3ccccc3)(c3ccccc3)C2=O)cc1OC (configuration not stated),1.3,-2.9,-0.8,-4.4,-4.4,7.8
O=C(NC(=S)N1CCN(c2ccc(C(F)(F)F)cc2[N+](=O)[O-])CC1)c1cccs1,33.8*,2.6,-0.4,-2.6,4.2,1.7
COc1cc(C(=O)N2CCN(C(=O)c3cc(-c4ccccc4)n[nH]3)CC2)cc(OC)c1OC,0.2,1.5,-0.3,1.5,0.7,3.4
CC1CCCC(C)N1C(=O)CSc1nc(N)c(-c2ccccc2)c(=O)[nH]1 (configuration not stated),1.9,-0.6,2.8,4.7,0.2,24.9*
O=C(C(Br)=Cc1ccccc1)c1ccccc1,.,.,.,-5.4,10.3,-1.6
CC(Oc1cccc(Cl)c1)C(=O)N1CCCN(C)CC1 (configuration not stated),2.0,-4.5,-0.3,0.5,2.5,-1.9
Cc1ccc(S(=O)(=O)NC(C)c2ccccc2)cc1[N+](=O)[O-] (configuration not stated),0.1,-1.9,-0.2,1.3,5.0,24.5*
